From PubChem
NIH3T3 tox: cytotoxic compounds in NIH 3T3 cells | AID 1345082 | actives 4.3% (n = 94,000) | Potency, µM (doses to about 96.7 µM), inactives show at the top dose activity change, negative = cytotoxicity, usual class: inhibitors | NIH 3T3 viability, CellTiter-Glo ATP luminescence, 48-72 h; note: nearly all actives have a fitted effect of over 55% in size
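Mouse fibroblast NIH 3T3 cells, 400 per well, received compound via pintool and were incubated for 48 or 72 hr prior to CellTiter-Glo ATP luminescence measurement.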
HEK293 tox: HEK 293 cell cytotoxicity; HEK 293 viability, ATP luminescence (CellTiter-Glo), 48-72 h; AID 1345083; Potency, µM (titrated, usually from 115 µM), for inactives: top-dose activity change, negative = cytotoxicity, hits mostly inhibitors; actives 6.6% (n = 94,000); note: nearly all actives have a fitted effect of over 60% in size
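Read-out: CellTiter-Glo ATP luminescence. Cells: HEK 293, 250 cells/well. Exposure: 48 or 72 hr, 37 degree Celsius.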
NPR1 antag: antagonists of human natriuretic peptide receptor Npr1; P16066; HEK293 hNpr1 GloSensor cGMP, ANP-stimulated luminescence; Potency, µM (top dose mostly 46.3 µM), inactives show top-dose activity change, negative = inhibition, actives largely listed as inhibitors; actives 1.6% (n = 76,000); calls by dose curve; note: nearly all actives have a fitted effect of over 60% in size
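HEK293 cells stably expressing human Npr1 and cGMP GloSensor pGS-40F, loaded 2 h with 2% GloSensor reagent, given compound 30 min at room temperature. Luminescence read before and 20 min after 0.1 nM hNppA.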
FLuc inh: blocks purified firefly luciferase enzyme activity; P08659; purified P. pyralis luciferase, luminescence, biochemical; Potency, µM (highest dose often 115 µM), hits mostly inhibitors; actives 2.5% (n = 76,000); AID 1347043; note: nearly all actives have a fitted effect of over 65% in size
Target sequence (P08659 whole entry, looked up): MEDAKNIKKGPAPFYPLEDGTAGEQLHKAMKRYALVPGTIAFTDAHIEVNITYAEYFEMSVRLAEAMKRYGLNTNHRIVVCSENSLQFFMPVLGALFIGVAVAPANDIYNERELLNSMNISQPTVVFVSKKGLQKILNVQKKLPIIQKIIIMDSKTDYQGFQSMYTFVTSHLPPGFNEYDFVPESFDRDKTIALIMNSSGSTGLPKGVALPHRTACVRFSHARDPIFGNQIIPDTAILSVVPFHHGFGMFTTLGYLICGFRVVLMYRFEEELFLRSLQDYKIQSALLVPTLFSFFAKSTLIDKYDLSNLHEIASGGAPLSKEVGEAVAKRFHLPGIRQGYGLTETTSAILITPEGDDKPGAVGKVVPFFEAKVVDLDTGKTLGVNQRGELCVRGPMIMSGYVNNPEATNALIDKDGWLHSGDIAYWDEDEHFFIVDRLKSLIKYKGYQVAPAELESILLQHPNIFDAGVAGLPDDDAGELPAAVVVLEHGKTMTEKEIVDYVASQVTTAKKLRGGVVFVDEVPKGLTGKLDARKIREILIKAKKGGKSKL
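Purified P. pyralis luciferase (10nM final) in 50mM Tris acetate pH 7.5, 10mM Mg acetate, 0.01% Tween-20, 0.05% BSA with 10uM D-luciferin and 10uM ATP. Compounds titrated qHTS. Luminescence imaged on CCD.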
GPT2 inh: GPT2 alanine aminotransferase inhibition | Recombinant GPT2, coupled pyruvate oxidase/HRP Amplex Red fluorescence | Q8TD30 | actives 0.25% (n = 100,000) | Potency, µM (titrated, usually from 57.7 µM), for inactives: at the top dose activity change, negative = inhibition, actives largely listed as inhibitors; note: nearly all actives have a fitted effect of over 60% in size
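Recombinant GPT2 (10ng/uL) with 250uM a-KG and 2mM L-alanine, 30 min at room temperature, in HEPES pH 7.5 buffer. Pyruvate detected by pyruvate oxidase/HRP/Amplex Red fluorescence after 30 min in the dark; AOA (50uM) as positive control.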
* marks the source's active call; other numbers are inactive results; ! = repeats disagree; [ ] = dose if it differs, or a comment. Shown are actives, neighbours in structure and some others; about 10% of the full set was active somewhere. Unless noted, calls come from the whole dose curve; as a rule, active = well fitted curve in the direction sought with a large enough effect; inconclusive = small, poorly fitted or top-dose-only effect, or another doubt; inactive = no such curve, though single readings can be large; an effect the other way counts as inactive or inconclusive. % is set by controls: 0 for no effect and ±100 for the full control effect; potency is the fitted concentration of half-maximal effect.

What do the screens show for `N#Cc1cccc(CN2CCOC[C@H]2c2ncc(-c3ccc(Cl)cc3)[nH]2)c1`?
NIH3T3 tox: 100µM*; HEK293 tox: inconclusive; NPR1 antag: inconclusive; FLuc inh: inactive; GPT2 inh: 0%[88.5 µM]

Results for Cc1cc(CNC(=O)c2cc(-c3ccccc3)cc3c2OCCN3C)no1 ?
NIH3T3 tox: inconclusive; HEK293 tox: 100µM*; NPR1 antag: 3%[70.6 µM]; FLuc inh: inactive; GPT2 inh: inactive

Results for O=C1COc2ccc(-c3cccnc3)nc2CN1Cc1ccc(C(F)(F)F)cc1 ?
NIH3T3 tox: inconclusive; HEK293 tox: inconclusive; NPR1 antag: -17%[70.6 µM]; FLuc inh: inactive; GPT2 inh: inconclusive

How did CNC(=O)c1cc(-c2ccccc2F)cc2c1OCCN2Cc1cccnc1 do in these assays?
NIH3T3 tox: inconclusive; HEK293 tox: 89µM*; NPR1 antag: -28%[70.6 µM]; FLuc inh: inactive; GPT2 inh: -15%[88.5 µM]

How did Cc1noc(C)c1-c1cc2c(cc(-c3ccccc3)n2C)c(N2CCOCC2)n1 do in these assays?
NIH3T3 tox: 32µM*; HEK293 tox: 56µM*; NPR1 antag: 0%[70.6 µM]; FLuc inh: inactive; GPT2 inh: 1%[88.5 µM]

Results for O=C(NCCc1ccc(Cl)cc1)c1nc(-c2cccnc2)c2ccccn12 ?
NIH3T3 tox: 40µM*; HEK293 tox: 32µM*; NPR1 antag: -3%; FLuc inh: inactive; GPT2 inh: -15%

How did Cc1nn2c(c1-c1cccnc1N1CCOCC1)N(CC1CC1)CCC2 do in these assays?
NIH3T3 tox: 40µM*; HEK293 tox: inconclusive; NPR1 antag: -5%[70.6 µM]; FLuc inh: inactive; GPT2 inh: -2%[88.5 µM]

What do the screens show for `COc1cccc(CCC(=O)N2CCC(Cc3nc(-c4ccccc4)no3)CC2)c1`?
NIH3T3 tox: inconclusive; HEK293 tox: inconclusive; NPR1 antag: inconclusive; FLuc inh: inactive; GPT2 inh: inactive

How did O=C(NCc1ccc(F)cc1)c1ccc2nccn2c1 do in these assays?
NIH3T3 tox: inconclusive; HEK293 tox: inconclusive; NPR1 antag: -20%[70.6 µM]; FLuc inh: inactive; GPT2 inh: -1%[88.5 µM]

How did COc1ccccc1CN1Cc2cc(NC(=O)c3ccc([N+](=O)[O-])cc3)ccc2OC(C)C1=O (centres undefined) do in these assays?
NIH3T3 tox: inconclusive; HEK293 tox: inconclusive; NPR1 antag: 1%; FLuc inh: inactive; GPT2 inh: inactive

Results for CCCCOC(=O)N1CCCn2nc(C(=O)N3CCOCC3)cc2C1 ?
NIH3T3 tox: -11%; HEK293 tox: 1%; NPR1 antag: -1%; FLuc inh: inactive; GPT2 inh: inactive

Results for CN1CCN(CCNC(=O)c2ccc(-c3ccc(N4CCCCCC4)nc3)cc2)CC1 ?
NIH3T3 tox: 14µM*; HEK293 tox: 25µM*; NPR1 antag: -17%; FLuc inh: inactive; GPT2 inh: inactive

How did Cc1nnc(C[C@@H]2C=C(c3ccc(Cl)cc3)c3ccccc3-n3c(C)nnc32)o1 do in these assays?
GPT2 inh: 3%

How did O=C(NCC1CCCCCC1)[C@@H]1CCCN1c1nccc(Nc2ccccc2Cl)n1 do in these assays?
NIH3T3 tox: 32µM*; HEK293 tox: 25µM*; GPT2 inh: inactive

What do the screens show for `COc1ccccc1CNC(=O)c1c(C)oc2ccn(Cc3cccc(F)c3)c(=O)c12`?
NIH3T3 tox: inconclusive; HEK293 tox: inconclusive; NPR1 antag: -19%; FLuc inh: inconclusive; GPT2 inh: 3%

How did Cc1ccc(-c2cc3c(ccn3C)c(C(=O)NCc3cccnc3)n2)cn1 do in these assays?
NIH3T3 tox: 35µM*; HEK293 tox: inconclusive; NPR1 antag: 8%[70.6 µM]; FLuc inh: inactive; GPT2 inh: inactive

How did CNC(=O)c1cccc(-c2ccccc2COc2ccc(CCOC)cc2)n1 do in these assays?
NIH3T3 tox: -13%; HEK293 tox: inconclusive; NPR1 antag: -23%; FLuc inh: 10µM*; GPT2 inh: inconclusive

What do the screens show for `CSc1ccc(-c2cccc(CN3CCC(NC(=O)c4ccccc4)CC3)c2)cc1`?
NIH3T3 tox: -2%; HEK293 tox: -10%

Results for Cc1ccc2c(c1)N1C(=O)OC[C@@H]1CCN(C(=O)c1ccccc1)C2 ?
NIH3T3 tox: -5%[138 µM]; HEK293 tox: -6%[172 µM]; NPR1 antag: 5%[70.6 µM]; FLuc inh: inactive; GPT2 inh: 3%[88.5 µM]

What do the screens show for `CN1CCN(Cc2cn3c(=O)n(C)cc(-c4cccc(OC(F)(F)F)c4)c3n2)CC1`?
NIH3T3 tox: inconclusive; HEK293 tox: inconclusive; NPR1 antag: 1%[70.6 µM]; FLuc inh: inactive; GPT2 inh: -18%[88.5 µM]

How did CC(C)c1nc2c(c(-c3ccc(O)cc3)n1)CN(Cc1cccc(C(F)(F)F)c1)CC2 do in these assays?
NIH3T3 tox: 22µM*; HEK293 tox: 32µM*; NPR1 antag: -8%; FLuc inh: inactive; GPT2 inh: inactive

What do the screens show for `CCOc1cc(=O)n2c(c1C(=O)Nc1ccc(F)c(C)c1)CCCC2`?
NIH3T3 tox: 3%; HEK293 tox: inconclusive; NPR1 antag: 4%; FLuc inh: inactive; GPT2 inh: 0%

Results for COc1ccc(-c2n[nH]c3c2CC(=O)N(CCOc2ccccc2)C3)cc1F ?
NIH3T3 tox: inconclusive; HEK293 tox: 100µM*; NPR1 antag: -18%[70.6 µM]; FLuc inh: inactive; GPT2 inh: inactive

How did CCCn1c(C)cnc1CC1CCN(C(=O)c2ccc(OC)cc2OC)CC1 do in these assays?
NIH3T3 tox: -4%; HEK293 tox: inconclusive; NPR1 antag: -2%; FLuc inh: inactive; GPT2 inh: inactive

Results for COc1ccc(C(=O)N2C[C@@H]3CCCN4CCC[C@@H]([C@H]34)[C@H]2CCCC(=O)N2CCOCC2)cc1 ?
NIH3T3 tox: inactive; HEK293 tox: -2%; NPR1 antag: 2%; FLuc inh: inconclusive; GPT2 inh: inactive

Results for O=C(c1ccc2c(c1)OCO2)N1C[C@@H](CO)[C@H](c2ccccn2)C1 ?
NIH3T3 tox: 1%; HEK293 tox: inactive; NPR1 antag: -2%; FLuc inh: inactive; GPT2 inh: -7%

What do the screens show for `CN(C)c1cc(CC2CC(=O)N(c3ccccc3)C2)ncn1` (centres undefined)?
NIH3T3 tox: -9%; HEK293 tox: -19%; NPR1 antag: -2%; FLuc inh: inactive; GPT2 inh: 5%

How did Cc1ccc(C)c(OCC(=O)c2ccc3c(c2)N(CC(=O)NCC2CC2)C(=O)CO3)c1 do in these assays?
NIH3T3 tox: -29%; HEK293 tox: inconclusive; NPR1 antag: -13%; FLuc inh: inactive; GPT2 inh: inactive

Results for CSCCNC(=O)C1CCCN1c1nccc(Nc2ccccc2F)n1 (centres undefined) ?
NIH3T3 tox: inconclusive; HEK293 tox: inconclusive; GPT2 inh: -4%

How did COc1ccc(C(=O)N2CCC(c3n[nH]c(=O)n3-c3ccc(C)cc3)CC2)cn1 do in these assays?
NIH3T3 tox: 28µM*; HEK293 tox: -4%; NPR1 antag: 0%; FLuc inh: inactive; GPT2 inh: inactive
